Data as given in publication PMC11062922 (Nature Chemical Biology, 2023).
Where two headings read alike, the source gives them in different places.

Test system: PRKD2
Details: read-out: apparent Kd, n = 1

Substance: Lestaurtinib
- potency estimated from few doses (compound concentrations:100 nM and 1000 nM (sheet 'Lestaurtinib' of Supplementary Table 1),run:Lestaurtinib_02364_R3,Plate:MR002): 45.4 nM
- potency estimated from few doses (compound concentrations:100 nM and 1000 nM (sheet 'Lestaurtinib' of Supplementary Table 1),run:Lestaurtinib_02367_R2,Plate:MR003): 43.5 nM
- potency estimated from few doses (compound concentrations:100 nM and 1000 nM (sheet 'Lestaurtinib' of Supplementary Table 1),run:Lestaurtinib_02367_R3,Plate:MR003): 44.3 nM
- potency estimated from few doses (compound concentrations:100 nM and 1000 nM (sheet 'Lestaurtinib' of Supplementary Table 1),run:Lestaurtinib_02381_R1,Plate:MR004): 50.1 nM
- potency estimated from few doses (compound concentrations:100 nM and 1000 nM (sheet 'Lestaurtinib' of Supplementary Table 1),run:Lestaurtinib_02381_R2,Plate:MR004): 54.4 nM
- potency estimated from few doses (compound concentrations:100 nM and 1000 nM (sheet 'Lestaurtinib' of Supplementary Table 1),run:Lestaurtinib_02381_R3,Plate:MR004): 41.5 nM
- potency estimated from few doses (compound concentrations:100 nM and 1000 nM (sheet 'Lestaurtinib' of Supplementary Table 1),run:Lestaurtinib_02407_R2,Plate:MR005): 51.1 nM
- potency estimated from few doses (compound concentrations:100 nM and 1000 nM (sheet 'Lestaurtinib' of Supplementary Table 1),run:Lestaurtinib_02407_R3,Plate:MR005): 45.8 nM
- potency estimated from few doses (compound concentrations:100 nM and 1000 nM (sheet 'Lestaurtinib' of Supplementary Table 1),run:Lestaurtinib_02422_R1,Plate:MR006): 40.9 nM
- potency estimated from few doses (compound concentrations:100 nM and 1000 nM (sheet 'Lestaurtinib' of Supplementary Table 1),run:Lestaurtinib_02422_R2,Plate:MR006): 24 nM
- potency estimated from few doses (compound concentrations:100 nM and 1000 nM (sheet 'Lestaurtinib' of Supplementary Table 1),run:Lestaurtinib_02422_R3,Plate:MR006): 41 nM
- potency estimated from few doses (compound concentrations:100 nM and 1000 nM (sheet 'Lestaurtinib' of Supplementary Table 1),run:Lestaurtinib_02437_R1,Plate:MR007): 45.2 nM
- potency estimated from few doses (compound concentrations:100 nM and 1000 nM (sheet 'Lestaurtinib' of Supplementary Table 1),run:Lestaurtinib_02437_R2,Plate:MR007): 74.6 nM
- potency estimated from few doses (compound concentrations:100 nM and 1000 nM (sheet 'Lestaurtinib' of Supplementary Table 1),run:Lestaurtinib_02437_R3,Plate:MR007): 3.14 nM
- potency estimated from few doses (compound concentrations:100 nM and 1000 nM (sheet 'Lestaurtinib' of Supplementary Table 1),run:Lestaurtinib_02438_R1,Plate:MR008): 45.4 nM
- potency estimated from few doses (compound concentrations:100 nM and 1000 nM (sheet 'Lestaurtinib' of Supplementary Table 1),run:Lestaurtinib_02438_R2,Plate:MR008): 51 nM
- potency estimated from few doses (compound concentrations:100 nM and 1000 nM (sheet 'Lestaurtinib' of Supplementary Table 1),run:Lestaurtinib_02438_R3,Plate:MR008): 31.7 nM
- potency estimated from few doses (compound concentrations:100 nM and 1000 nM (sheet 'Lestaurtinib' of Supplementary Table 1),run:Lestaurtinib_02443_R2,Plate:MR009): 43.2 nM
- potency estimated from few doses (compound concentrations:100 nM and 1000 nM (sheet 'Lestaurtinib' of Supplementary Table 1),run:Lestaurtinib_02473_R3,Plate:MR010): 38.9 nM
- potency estimated from few doses (compound concentrations:100 nM and 1000 nM (sheet 'Lestaurtinib' of Supplementary Table 1),run:Lestaurtinib_02482_R2,Plate:MR011): 50.4 nM
- potency estimated from few doses (compound concentrations:100 nM and 1000 nM (sheet 'Lestaurtinib' of Supplementary Table 1),run:Lestaurtinib_02482_R3,Plate:MR011): 42.2 nM
- potency estimated from few doses (compound concentrations:100 nM and 1000 nM (sheet 'Lestaurtinib' of Supplementary Table 1),run:Lestaurtinib_02487_R2,Plate:MR012): 40.1 nM
- potency estimated from few doses (compound concentrations:100 nM and 1000 nM (sheet 'Lestaurtinib' of Supplementary Table 1),run:Lestaurtinib_02487_R3,Plate:MR012): 67.4 nM
- potency estimated from few doses (compound concentrations:100 nM and 1000 nM (sheet 'Lestaurtinib' of Supplementary Table 1),run:Lestaurtinib_02496_R1,Plate:MR013): 47.4 nM
- potency estimated from few doses (compound concentrations:100 nM and 1000 nM (sheet 'Lestaurtinib' of Supplementary Table 1),run:Lestaurtinib_02496_R2,Plate:MR013): 58.1 nM
- potency estimated from few doses (compound concentrations:100 nM and 1000 nM (sheet 'Lestaurtinib' of Supplementary Table 1),run:Lestaurtinib_02496_R3,Plate:MR013): 50.5 nM
- potency estimated from few doses (compound concentrations:100 nM and 1000 nM (sheet 'Lestaurtinib' of Supplementary Table 1),run:Lestaurtinib_02566_R1,Plate:MR014): 67.2 nM
- potency estimated from few doses (compound concentrations:100 nM and 1000 nM (sheet 'Lestaurtinib' of Supplementary Table 1),run:Lestaurtinib_02566_R2,Plate:MR014): 39.4 nM
- potency estimated from few doses (compound concentrations:100 nM and 1000 nM (sheet 'Lestaurtinib' of Supplementary Table 1),run:Lestaurtinib_02566_R3,Plate:MR014): 46.5 nM
- potency estimated from few doses (compound concentrations:100 nM and 1000 nM (sheet 'Lestaurtinib' of Supplementary Table 1),run:Lestaurtinib_02572_R1,Plate:MR015): 38.1 nM
- potency estimated from few doses (compound concentrations:100 nM and 1000 nM (sheet 'Lestaurtinib' of Supplementary Table 1),run:Lestaurtinib_02572_R2,Plate:MR015): 52 nM
- potency estimated from few doses (compound concentrations:100 nM and 1000 nM (sheet 'Lestaurtinib' of Supplementary Table 1),run:Lestaurtinib_02572_R3,Plate:MR015): 82.5 nM
- potency estimated from few doses (compound concentrations:100 nM and 1000 nM (sheet 'Lestaurtinib' of Supplementary Table 1),run:Lestaurtinib_02577_R3,Plate:MR016): 35.8 nM
- potency estimated from few doses (compound concentrations:100 nM and 1000 nM (sheet 'Lestaurtinib' of Supplementary Table 1),run:Lestaurtinib_02584_R1,Plate:MR017): 50.7 nM
- potency estimated from few doses (compound concentrations:100 nM and 1000 nM (sheet 'Lestaurtinib' of Supplementary Table 1),run:Lestaurtinib_02584_R3,Plate:MR017): 33 nM
- potency estimated from few doses (compound concentrations:100 nM and 1000 nM (sheet 'Lestaurtinib' of Supplementary Table 1),run:Lestaurtinib_02601_R2,Plate:MR018): 54.7 nM
- potency estimated from few doses (compound concentrations:100 nM and 1000 nM (sheet 'Lestaurtinib' of Supplementary Table 1),run:Lestaurtinib_02601_R3,Plate:MR018): 50.7 nM
- potency estimated from few doses (compound concentrations:100 nM and 1000 nM (sheet 'Lestaurtinib' of Supplementary Table 1),run:Lestaurtinib_02606_R1,Plate:MR019): 41.7 nM
- potency estimated from few doses (compound concentrations:100 nM and 1000 nM (sheet 'Lestaurtinib' of Supplementary Table 1),run:Lestaurtinib_02624_R1,Plate:MR020): 52.8 nM
- potency estimated from few doses (compound concentrations:100 nM and 1000 nM (sheet 'Lestaurtinib' of Supplementary Table 1),run:Lestaurtinib_02624_R3,Plate:MR020): 37.9 nM
- potency estimated from few doses (compound concentrations:100 nM and 1000 nM (sheet 'Lestaurtinib' of Supplementary Table 1),run:Lestaurtinib_02724_R1,Plate:MR021): 39.4 nM
- potency estimated from few doses (compound concentrations:100 nM and 1000 nM (sheet 'Lestaurtinib' of Supplementary Table 1),run:Lestaurtinib_02724_R2,Plate:MR021): 50.8 nM
- potency estimated from few doses (compound concentrations:100 nM and 1000 nM (sheet 'Lestaurtinib' of Supplementary Table 1),run:Lestaurtinib_02724_R3,Plate:MR021): 44.7 nM
